Assay outcomes deposited in PubChem by several laboratories.
PfGluPho inh = PfG6PD (Plasmodium falciparum) enzyme inhibition | AID 504690 | inhibition, % at 20 µM | PfGluPho enzyme, NADPH resazurin-diaphorase fluorescence | 0.78% of 350,000 active;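 active = inhibition reaching at least a set limit at 20 µM in the primary screen, cut at about 59% in these data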;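 note: 0% = DMSO wells with substrate and 100% = DMSO wells lacking glucose-6-phosphate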
proKLK7 act = activates the human kallikrein-7 zymogen. 0.9% of 370,000 active. P49862. purified proKLK7, EDANS-DABCYL substrate fluorescence; 100% is mature enzyme control, 0% vehicle. activation, % at 7 µM. AID 652039;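 active = activation above the mean of all tested compounds plus 3 SD, computed per campaign excluding outliers beyond control limits, cut at about 13% in these data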
Neddyl block = inhibitors of human cullin neddylation. calls only at 25 µM. 0.58% of 360,000 active. P61081+Q13564. AID 651699. TR-FRET cullin neddylation, biochemical; in the data active = inhibition above about 36%
FAS-TE inh = blocks the thioesterase domain of human fatty acid synthase; inhibition, % at 15 µM; recombinant FAS-TE, OMFH fluorogenic substrate, fluorescence endpoint; P49327; 0.67% of 360,000 active; AID 602261;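 active = compounds whose normalised, plate-corrected inhibition of enzyme fluorescence in the single-dose primary screen is 50% or more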;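 note: 0% = DMSO with enzyme and 100% = substrate without enzyme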
Target sequence (P49327 whole entry, looked up, the tested form may be a part): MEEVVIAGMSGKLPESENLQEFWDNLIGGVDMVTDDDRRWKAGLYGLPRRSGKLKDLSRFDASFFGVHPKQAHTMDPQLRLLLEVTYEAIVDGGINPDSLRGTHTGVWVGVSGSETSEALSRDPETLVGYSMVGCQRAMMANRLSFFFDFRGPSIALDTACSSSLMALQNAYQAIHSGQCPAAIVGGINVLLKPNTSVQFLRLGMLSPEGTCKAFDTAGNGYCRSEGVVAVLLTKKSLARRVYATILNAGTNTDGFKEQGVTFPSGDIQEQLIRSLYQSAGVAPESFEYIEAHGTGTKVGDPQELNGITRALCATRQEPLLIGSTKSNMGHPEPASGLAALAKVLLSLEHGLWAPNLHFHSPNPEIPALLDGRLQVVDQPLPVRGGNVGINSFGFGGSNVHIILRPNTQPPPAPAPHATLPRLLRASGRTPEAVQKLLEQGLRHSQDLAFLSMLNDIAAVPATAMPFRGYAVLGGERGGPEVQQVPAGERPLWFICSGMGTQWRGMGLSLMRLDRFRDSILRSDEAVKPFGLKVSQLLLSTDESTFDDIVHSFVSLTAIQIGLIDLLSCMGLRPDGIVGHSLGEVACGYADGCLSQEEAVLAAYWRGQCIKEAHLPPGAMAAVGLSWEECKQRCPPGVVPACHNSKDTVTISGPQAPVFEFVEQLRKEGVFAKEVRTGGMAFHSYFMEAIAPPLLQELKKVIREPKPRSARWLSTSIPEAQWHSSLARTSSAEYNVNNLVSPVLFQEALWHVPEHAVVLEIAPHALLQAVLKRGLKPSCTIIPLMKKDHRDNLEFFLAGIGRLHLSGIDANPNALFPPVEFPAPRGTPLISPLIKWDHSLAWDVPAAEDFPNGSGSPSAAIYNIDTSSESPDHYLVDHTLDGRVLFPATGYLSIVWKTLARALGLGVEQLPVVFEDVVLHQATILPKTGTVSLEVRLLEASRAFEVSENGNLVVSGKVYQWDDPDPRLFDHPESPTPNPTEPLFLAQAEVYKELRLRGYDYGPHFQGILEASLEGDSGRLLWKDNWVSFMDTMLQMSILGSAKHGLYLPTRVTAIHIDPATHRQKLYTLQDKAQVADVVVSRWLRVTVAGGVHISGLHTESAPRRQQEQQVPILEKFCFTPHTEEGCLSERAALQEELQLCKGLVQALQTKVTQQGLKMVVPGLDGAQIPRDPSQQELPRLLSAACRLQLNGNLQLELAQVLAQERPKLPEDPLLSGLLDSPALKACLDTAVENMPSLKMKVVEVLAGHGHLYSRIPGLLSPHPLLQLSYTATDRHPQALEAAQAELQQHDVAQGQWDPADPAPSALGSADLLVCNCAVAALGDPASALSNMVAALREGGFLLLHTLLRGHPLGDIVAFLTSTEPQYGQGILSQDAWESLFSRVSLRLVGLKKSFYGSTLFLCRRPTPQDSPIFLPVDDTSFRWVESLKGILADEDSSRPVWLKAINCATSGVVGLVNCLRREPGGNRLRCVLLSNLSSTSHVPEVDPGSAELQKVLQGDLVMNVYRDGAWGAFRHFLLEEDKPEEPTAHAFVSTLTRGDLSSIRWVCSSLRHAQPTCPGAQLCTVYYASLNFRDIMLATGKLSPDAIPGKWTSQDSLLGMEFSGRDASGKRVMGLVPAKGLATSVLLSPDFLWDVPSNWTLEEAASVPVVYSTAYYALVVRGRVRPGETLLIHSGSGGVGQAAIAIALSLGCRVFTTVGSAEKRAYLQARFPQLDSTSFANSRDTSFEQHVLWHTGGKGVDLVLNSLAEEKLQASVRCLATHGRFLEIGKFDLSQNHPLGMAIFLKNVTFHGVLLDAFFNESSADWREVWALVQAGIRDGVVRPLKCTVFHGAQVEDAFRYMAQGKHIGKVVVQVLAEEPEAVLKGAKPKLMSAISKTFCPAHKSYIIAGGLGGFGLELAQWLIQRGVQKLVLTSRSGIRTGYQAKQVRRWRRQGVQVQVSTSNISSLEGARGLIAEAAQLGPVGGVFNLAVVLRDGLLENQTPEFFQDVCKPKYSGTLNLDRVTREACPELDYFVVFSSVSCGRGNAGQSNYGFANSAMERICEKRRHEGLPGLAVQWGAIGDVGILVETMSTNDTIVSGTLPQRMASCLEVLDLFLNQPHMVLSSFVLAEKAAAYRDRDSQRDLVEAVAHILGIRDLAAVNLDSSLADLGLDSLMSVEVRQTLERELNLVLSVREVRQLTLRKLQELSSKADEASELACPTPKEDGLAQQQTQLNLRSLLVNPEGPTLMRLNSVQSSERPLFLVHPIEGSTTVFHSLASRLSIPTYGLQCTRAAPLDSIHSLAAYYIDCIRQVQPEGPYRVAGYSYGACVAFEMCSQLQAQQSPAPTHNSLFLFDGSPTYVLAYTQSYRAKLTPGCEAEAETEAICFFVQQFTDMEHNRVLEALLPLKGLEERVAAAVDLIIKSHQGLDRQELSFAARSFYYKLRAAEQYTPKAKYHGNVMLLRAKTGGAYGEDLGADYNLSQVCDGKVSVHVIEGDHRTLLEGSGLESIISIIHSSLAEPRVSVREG
KLK7 act conf = proKLK7 activation, confirmation; shares compounds with proKLK7 act; purified proKLK7, EDANS-DABCYL substrate fluorescence; scaled: vehicle 0, mature enzyme 100; activation, % at 7 µM; 68% of 3,200 active; AID 686949;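 active = activation, as change over the incubation, above the mean of all tested compounds plus 3 SD, cut at about 13% in these data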
EDANS-DABCYL int = fluorescence interference counter-screen for KLK7 activators. shares compounds with proKLK7 act. EDANS-DABCYL substrate fluorescence interference, no enzyme, 4 h; solvent 0%, active enzyme control 100%. activation, % at 7 µM. 80% of 3,200 active;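 active = activation above the all-compound mean plus 3 SD, ignoring values outside control-based bounds, cut at about 4.8% in these data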;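 note: value is the 4 h activation minus the activation read at time zero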
K7 EDANS ctr = optically interferes with EDANS-DABCYL fluorescence, kallikrein-7 activator counter-screen; shares compounds with proKLK7 act; EDANS-DABCYL peptide fluorescence interference, no enzyme; EC50, µM; 20% of 250 active;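 active = compounds that raise the fluorescence signal in this interference counterscreen, with EC50 at or below 10 µM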;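 note: intact quenched peptide substrate alone read at 355 nm excitation and 520 nm emission; signal is fluorescence gain from T0 to T4 after four hours at room temperature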
* hit, by the source's call; i = inactive; . = not tested or not shown; + = active, no number. Sampled rows, rich in hits. Any-hit rate of the full collection: about 2.7%.

SMILES	PfGluPho inh	proKLK7 act	Neddyl block	FAS-TE inh	KLK7 act conf	EDANS-DABCYL int	others
CC[C@@H]1C(c2ccc(F)cc2)=NN(c2ccc(Br)cc2)[C@H]1C(=O)N1CCOC1=O	26.0	3.4	.	34.4	.	.
CN1CCN(C(=O)c2ccc(-c3cccs3)s2)CC1	2.4	32.5*	.	-0.4	6.5	5.3*
CCN(CC)C(=O)CC[C@H]1CC[C@]2(CCCN(Cc3ccccn3)C2)O1	.	-0.2	.	.	.	.
N#Cc1c(N(CCO)CCO)nc(N)c2c(N)nc3c(c12)CC(=O)N3CC1CCCO1 (stereo unspecified)	36.3	30.1*	.	-5.0	42.6*	48.8*
N#CCC[C@H]1CC[C@]2(CCCN(Cc3cccc4ccccc34)C2)O1	.	0.2	.	.	.	.
O=c1[nH]c2ccc(Cl)cc2c(-c2ccccc2)c1N1CCN(CCO)CC1	-7.8	29.4*	.	-0.9	-9.0	-4.7
COc1ccccc1NS(=O)(=O)c1cccc(C(=O)N/N=C/c2cn(-c3ccccc3)nc2-c2ccccc2)c1	10.5	17.9*	+	41.8	-50.2	-55.6
N#CCC[C@@H]1CC[C@]2(CCCN(C(=O)c3cccnc3)C2)O1	.	-0.3	.	.	.	.
COc1ccc(OC(=O)c2cccc([N+](=O)[O-])c2)c(C(=O)/C=C/c2cccs2)c1	14.8	24.9*	i	12.2	20.3*	14.9*	K7 EDANS ctr=i
Nc1nc(N)c2c(ccc3nccc32)[nH]1	-7.4	195.4*	.	-6.3	76.3*	80.7*
O=c1c2ccccc2c(/C=N/NS(=O)(=O)c2ccccc2)c(O)n1-c1ccccn1	4.0	46.4*	i	-15.8	92.4*	94.0*
COc1cccc(NC(=O)NC2CCCCN(Cc3ccc(C)cc3)C2=O)c1 (stereo unspecified)	.	0.5	.	.	.	.
CNC(=S)NNC(=O)c1sc(-c2cc(C)on2)nc1C	-0.9	21.0*	i	-10.2	33.5*	37.3*
COC(=O)[C@]12C[C@H](CC(=O)N3CCCCC3)C(=O)N(Cc3ccc4c(c3)OCO4)C1=C[C@H](C(C)C)O[C@@H]2C1CC1	.	-0.4	.	.	.	.
Cc1c(O)ccc2cc(S(=O)(=O)c3ccccc3)c(=O)oc12	-45.9	45.1*	.	-7.1	70.0*	72.5*
COc1ccc2c(ccc[n+]2[O-])c1	23.5	0.0	i	-6.8	.	.
Cc1cc(N2CCN(C(=O)c3ccco3)CC2)c2ccccc2n1	-4.3	0.9	i	-5.7	.	.
Cc1cc(=O)oc2cc(OC(=O)C3CCN(C(=O)c4ccc(F)cc4)CC3)ccc12	0.2	13.7*	.	7.3	427.4*	377.6*
CCOC(=O)C1=C[C@@H](C(C)(C)C)N(S(=O)(=O)c2ccc(C)cc2)[C@H]1c1ccc(F)cc1	.	1.2	i	28.8	.	.
COc1ccc(-c2cc(C(=O)OCC(=O)NC3CC3)c3ccccc3n2)cc1	10.1	16.0*	+	18.6	11.4	9.7*
COc1ccc2cc(C(=O)C3CCCN(C(=O)c4cccnc4)C3)ccc2c1 (stereo unspecified)	11.1	22.4*	.	-3.3	57.2*	46.7*	K7 EDANS ctr=>69.6
CC1=NCC(C)c2ccccc21 (stereo unspecified)	-0.9	-0.5	i	-8.3	.	.
COc1ccc2nc(N3CCC(O)CC3)c(C#N)cc2c1	29.1	15.9*	.	-9.2	60.6*	71.9*
O=S(=O)(c1cccc(-c2cn3cccnc3n2)c1)N1CCOCC1	3.0	30.2*	.	-7.1	70.9*	66.7*
C=CCN1c2ccccc2[C@]23C[C@@H](C(=O)OC)N(C(=O)C4CCC4)C2=NC(C(=O)OC)=C(C(=O)OC)[C@H]13	12.7	-0.1	i	31.7	.	.
SMILES	PfGluPho inh	proKLK7 act	Neddyl block	FAS-TE inh	KLK7 act conf	EDANS-DABCYL int	others
COc1ccc(Cn2cc(CN3CC=CS3(=O)=O)nn2)cc1	.	0.2	.	.	.	.
Cc1ccc(-c2cn3nc(C)c(C)nc3n2)cc1	14.2	54.9*	.	-10.2	58.9*	55.8*
CC(C)(C)c1ccc(CN2N=Nc3ccccc3S2(=O)=O)cc1	39.2	20.6*	i	-30.6	-0.1	1.5
O=C(COC(=O)c1ccc(Sc2ncn[nH]2)c([N+](=O)[O-])c1)Nc1ccc(Cl)cc1	.	-0.3	.	.	.	.
COc1ccc([C@@H]2[C@@H]3C(=O)N(C(C)(C)C)C(=O)[C@@H]3[C@]3(CC(C)C)C(=O)N(c4ccccc4)C(=O)N23)cc1	0.8	0.0	i	11.6	.	.
O=C1OCCN1C(=O)[C@H]1[C@H](c2ccccc2)C(c2cccc(Cl)c2)=NN1c1ccc(Br)cc1	16.7	-90.6	i	48.9	.	.
COc1c2ccoc2nc2c(OC)c(OCC(OC(C)=O)C(C)(C)O)ccc12 (stereo unspecified)	-14.3	18.5*	.	-3.8	13.3*	13.4*
COc1ccc(OC)c(/C=N\NC(=O)c2c(C)nc3cc(C)ccn23)c1	-0.6	16.1*	.	-3.0	24.4*	-9.8	K7 EDANS ctr=>69.6
COC(=O)C1CN(Cc2cn(Cc3ccc(OC)cc3)nn2)CCS(=O)(=O)N1Cc1ccccc1 (stereo unspecified)	.	-0.4	.	.	.	.
COc1ccc(C)cc1Nc1n[n+](-c2ccccc2)c(-c2cc(OC)c(OC)cc2Br)s1	10.9	0.1	i	-126.0	.	.
CCN1C(=O)c2cccc3c(S(=O)(=O)NCc4ccccc4)ccc1c23	18.7	34.5*	+	7.8	-35.1	-29.6
COc1ccc(C=Nn2c(-c3ccccc3F)n[nH]c2=S)cc1OCc1ccccc1	.	0.5	.	.	.	.
CN(C(=O)COC(=O)c1ccccc1NCCO)C1CCS(=O)(=O)C1 (stereo unspecified)	-0.6	14.0*	.	-10.1	39.5*	41.5*
CCOC(=O)[C@@]12CCCC3=C1N(CCC3)C(=O)[C@H]2CC(=O)NCC1CCCCC1	.	-0.4	.	.	.	.
N#C/C(=C\c1cccc([N+](=O)[O-])c1)C(=O)NCc1cccnc1	47.8	-0.1	i	11.8	.	.
COc1ccc(CCNCC(O)COc2cccc(C)c2)cc1OC (stereo unspecified)	.	-0.3	.	.	.	.
CN(C)S(=O)(=O)c1ccc(C(=O)Nc2nc(-c3ccccc3)c(C(=O)c3ccccc3)s2)cc1	-16.0	0.1	i	37.6	.	.
COC(=O)[C@]12C[C@H](CC(=O)NCC34CC5CC(CC(C5)C3)C4)C(=O)N(Cc3ccco3)C1=C[C@H](C(C)(C)C)O[C@@H]2C	.	0.6	.	.	.	.
CCOC(=O)[C@@]12CN(C(=O)OC(C)(C)C)CC=C1N(Cc1ccc(OC)cc1)C(=O)[C@H]2CC(=O)NCc1ccc(C)o1	.	-0.2	.	.	.	.
COc1ccc(NCc2ccccc2[N+](=O)[O-])cc1OC	34.0	-0.6	i	-0.2	.	.
CCOC(=O)Cn1cc(CN2CCS(=O)(=O)N(Cc3ccc(F)cc3)C(C(=O)OC)C2)nn1 (stereo unspecified)	.	0.1	.	.	.	.
CC1(C)Cc2ccccc2-c2nc(NCCCO)n(-c3ccccc3)c(=O)c21	8.6	15.1*	.	0.7	-52.7	-29.8
Cc1ccc([C@@H]2C3COCC=C3C(C#N)=C(N)C2(C#N)C#N)o1 (stereo partly specified)	3.9	13.0*	i	-4.1	53.5*	50.5*
COc1ccc(-c2cc3ccc(OC(C)C(=O)O)cc3oc2=O)cc1 (stereo unspecified)	-9.5	70.2*	i	-6.4	70.1*	67.8*
CCC(C)(C)n1nnnc1CN(Cc1ccco1)Cc1cc2cc3c(cc2[nH]c1=O)OCO3	-0.2	.	.	-7.2	.	.
COC(=O)[C@H](Cc1ccccc1)N(Cc1cn(Cc2ccccc2)nn1)S(=O)(=O)c1ccccc1Br	.	-0.2	.	.	.	.
